According to PubChem BioAssay (EPA / NIEHS):
Results filed as inconclusive are left out. The source made the active and inactive calls. The calls were made as follows, unless noted: active = hit-call score of the fitted dose curve at least 0.9, where 1 is the maximum; inactive = score below 0.9.

How the values were obtained:
[1] = ATG_CRE_CIS: Attagene CIS-FACTORIAL HepG2 Assay for human cAMP Responsive Element (CRE) binding protein 3 (AID 2282926); details: HepG2 CRE cis-reporter, Attagene multiplexed mRNA; actives raise or lower the signal
In short: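 Transfected HepG2 were treated for 24 hours, then RNA was extracted and reporter cDNA amplified with sequence-specific primers. Labelled fragments were separated by capillary electrophoresis, and the CRE signal was fitted bidirectionally with DMSO as baseline.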

[2] = target: Transcription factor E2F1 (Homo sapiens) (UniProt Q01094); experiment: ATG_E2F_CIS: Attagene CIS-FACTORIAL HepG2 Assay for human E2F Transcription Factor 1 (AID 2282935); details: HepG2 Attagene cis-reporter, E2F reporter RNA transcripts; actives raise or lower the signal
Chain of Transcription factor E2F1 (Homo sapiens) (Q01094 whole entry, looked up): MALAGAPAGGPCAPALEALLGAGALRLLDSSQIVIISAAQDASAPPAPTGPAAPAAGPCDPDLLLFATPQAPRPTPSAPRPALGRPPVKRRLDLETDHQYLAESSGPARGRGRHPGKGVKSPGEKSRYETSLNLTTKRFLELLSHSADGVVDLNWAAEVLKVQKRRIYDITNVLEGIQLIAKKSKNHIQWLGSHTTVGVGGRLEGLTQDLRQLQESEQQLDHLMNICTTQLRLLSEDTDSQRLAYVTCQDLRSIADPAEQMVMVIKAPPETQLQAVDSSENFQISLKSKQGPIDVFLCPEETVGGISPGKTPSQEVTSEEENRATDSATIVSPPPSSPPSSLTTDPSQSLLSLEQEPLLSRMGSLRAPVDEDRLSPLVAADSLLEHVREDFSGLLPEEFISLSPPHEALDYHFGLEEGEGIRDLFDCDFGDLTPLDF
In short: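 Cis-element reporter mRNA induction in transiently transfected HepG2, 24 h exposure. Activity fitted in both directions relative to DMSO negative control.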

[3] = ATG_M_19_CIS: Attagene CIS-FACTORIAL HepG2 Assay for M19 Transcription Factor (Internal Marker) (AID 2282939); details: HepG2 Attagene CIS-FACTORIAL M19 internal marker reporter; actives raise or lower the signal
In short: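 Signals come from fluorescence of labelled reporter-specific PCR fragments resolved by capillary electrophoresis, following 24 h treatment of HepG2 cells transfected with cis-promoter reporter units; activity was fitted in both directions relative to DMSO.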

[4] = target: Hypoxia-inducible factor 1-alpha (Homo sapiens) (UniProt Q16665); experiment: ATG_HIF1a_CIS: Attagene CIS-FACTORIAL HepG2 Assay for human Hypoxia Inducible Factor 1 (HIF1A) (AID 2282951); details: HepG2 Attagene cis-factorial HIF1a reporter transcription; actives raise or lower the signal
Chain of Hypoxia-inducible factor 1-alpha (Homo sapiens) (Q16665 whole entry, looked up): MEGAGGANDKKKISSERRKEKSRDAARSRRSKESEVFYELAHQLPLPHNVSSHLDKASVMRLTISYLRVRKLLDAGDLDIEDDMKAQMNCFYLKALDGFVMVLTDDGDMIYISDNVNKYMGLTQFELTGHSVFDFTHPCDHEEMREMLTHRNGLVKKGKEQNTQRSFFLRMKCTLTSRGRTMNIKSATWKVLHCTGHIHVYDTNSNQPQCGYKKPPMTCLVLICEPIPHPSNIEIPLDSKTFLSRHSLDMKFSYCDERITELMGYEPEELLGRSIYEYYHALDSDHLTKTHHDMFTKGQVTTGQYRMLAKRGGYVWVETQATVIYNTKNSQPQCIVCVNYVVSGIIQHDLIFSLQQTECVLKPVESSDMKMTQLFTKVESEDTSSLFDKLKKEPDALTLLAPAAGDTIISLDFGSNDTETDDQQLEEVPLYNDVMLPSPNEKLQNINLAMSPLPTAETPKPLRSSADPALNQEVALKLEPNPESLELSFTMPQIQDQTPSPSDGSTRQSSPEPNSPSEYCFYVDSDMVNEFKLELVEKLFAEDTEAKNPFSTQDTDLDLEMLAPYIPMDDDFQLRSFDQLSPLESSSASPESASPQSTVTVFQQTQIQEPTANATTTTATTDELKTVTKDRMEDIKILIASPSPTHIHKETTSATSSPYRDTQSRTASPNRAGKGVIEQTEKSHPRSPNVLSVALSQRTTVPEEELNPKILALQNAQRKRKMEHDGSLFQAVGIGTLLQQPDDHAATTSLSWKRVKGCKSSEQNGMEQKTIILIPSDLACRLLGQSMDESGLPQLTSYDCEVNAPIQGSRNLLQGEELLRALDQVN
In short: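 RT-PCR/capillary electrophoresis fluorescence readout of reporter transcripts from endogenous-TF-driven cis elements in transfected HepG2 cells, 24 h exposure; activity fitted in both directions against DMSO controls.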

[5] = target: Heat shock factor protein 1 (Homo sapiens) (UniProt Q00613); experiment: ATG_HSE_CIS: Attagene CIS-FACTORIAL HepG2 Assay for human Heat Shock Transcription Factor 1 (HSE) (AID 2282953); details: HepG2 HSE cis-reporter, Attagene RNA transcription; actives raise or lower the signal
Chain of Heat shock factor protein 1 (Homo sapiens) (Q00613 whole entry, looked up, the tested form may be a part): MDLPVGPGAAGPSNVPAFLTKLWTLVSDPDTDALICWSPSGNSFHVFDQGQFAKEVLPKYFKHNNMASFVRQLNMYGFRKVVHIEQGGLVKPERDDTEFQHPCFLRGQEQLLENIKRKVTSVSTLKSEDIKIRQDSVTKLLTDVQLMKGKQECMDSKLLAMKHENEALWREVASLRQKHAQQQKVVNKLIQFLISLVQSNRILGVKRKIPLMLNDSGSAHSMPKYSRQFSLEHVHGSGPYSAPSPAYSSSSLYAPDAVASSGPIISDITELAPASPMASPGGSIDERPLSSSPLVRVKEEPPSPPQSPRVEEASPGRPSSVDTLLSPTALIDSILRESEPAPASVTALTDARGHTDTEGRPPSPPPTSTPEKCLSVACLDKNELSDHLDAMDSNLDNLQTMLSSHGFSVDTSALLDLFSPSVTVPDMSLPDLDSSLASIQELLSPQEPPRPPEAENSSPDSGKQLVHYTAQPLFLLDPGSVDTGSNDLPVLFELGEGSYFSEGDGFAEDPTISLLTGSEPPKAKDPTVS
In short: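 Endogenous transcription factor activity captured via cis-promoter reporter units transfected into HepG2; treatment lasted 24 h. Fluorescence intensity of reporter fragments analysed with bidirectional curve fitting, DMSO baseline.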

[6] = ATG_RORE_CIS: Attagene CIS-FACTORIAL HepG2 Assay for human RAR-related Orphan Receptor Element (RORE) (AID 2282959); details: HepG2 Attagene cis-factorial RORE reporter, mRNA; actives raise or lower the signal
In short: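 Readout: fluorescent reporter mRNA by RT-PCR plus capillary electrophoresis, 24 h after dosing transfected HepG2 cells. Endogenous transcription factor activity on a cis promoter element is measured. Gain or loss of signal fitted against DMSO.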

[7] = ATG_TAL_CIS: Attagene CIS-FACTORIAL HepG2 Assay for human TAL Basal Promoter (AID 2282966); details: HepG2 Attagene cis-factorial TAL promoter reporter; actives raise or lower the signal;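 also: background control endpoint measuring basal TAL promoter reporter mRNA not a specific factor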
In short: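 Steps: transfect HepG2 with multiple reporter transcription units; dose 24 h; isolate RNA, reverse-transcribe, PCR-amplify, label with 6-FAM, digest with HpaI; resolve by capillary electrophoresis. Bidirectional fitting against DMSO baseline.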

[8] = ATG_TGFb_CIS: Attagene CIS-FACTORIAL HepG2 Assay for human Transforming Growth Factor (TGF) (AID 2282967); details: HepG2 Attagene CIS TGFb reporter, mRNA transcription; actives raise or lower the signal
In short: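 Bidirectional fitting relative to DMSO gave the endpoint. Underlying data: reporter mRNA from HepG2 cells carrying transiently transfected cis-regulated reporter constructs, harvested 24 h after dosing and analyzed by RT-PCR and capillary electrophoresis.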

[9] = ATG_VDRE_CIS: Attagene CIS-FACTORIAL HepG2 Assay for human Vitamin D Receptor Element (VDRE) (AID 2282968); details: HepG2 VDRE cis-reporter transcription, actives raise or lower the signal
In short: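 Reporter mRNA induction, quantified by capillary electrophoresis of fluorescently labelled RT-PCR products, was read 24 h after dosing HepG2 cells carrying transiently transfected cis-regulated reporter units; gain or loss relative to DMSO.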

[10] = ATG_M_32_TRANS: Attagene TRANS-FACTORIAL HepG2 Assay for M32 Transcription Factor (Internal Marker) (AID 2282984; active = hit-call score of the fitted dose curve at least 0.9, where 1 is the maximum;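 also: transcript level of a background control reporter unit measured by RT-PCR and capillary electrophoresis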); details: HepG2 Attagene TRANS M32 internal marker reporter
In short: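 Measures reporter mRNA induction in human HepG2 liver cells after 24 h chemical treatment. Transcripts from transiently transfected GAL4-UAS reporter units are amplified, fluorescently labelled and sized by capillary electrophoresis; gain of signal relative to DMSO.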

[11] = target: Transcriptional activator Myb (Homo sapiens) (UniProt P10242); experiment: ATG_Myb_CIS: Attagene CIS-FACTORIAL HepG2 Assay for human Myeloblastosis (Myb) Proto-Oncogene Transcription Factor (AID 2282986); details: HepG2 Attagene CIS-FACTORIAL Myb reporter transcription; actives raise or lower the signal
Chain of Transcriptional activator Myb (Homo sapiens) (P10242 whole entry, looked up): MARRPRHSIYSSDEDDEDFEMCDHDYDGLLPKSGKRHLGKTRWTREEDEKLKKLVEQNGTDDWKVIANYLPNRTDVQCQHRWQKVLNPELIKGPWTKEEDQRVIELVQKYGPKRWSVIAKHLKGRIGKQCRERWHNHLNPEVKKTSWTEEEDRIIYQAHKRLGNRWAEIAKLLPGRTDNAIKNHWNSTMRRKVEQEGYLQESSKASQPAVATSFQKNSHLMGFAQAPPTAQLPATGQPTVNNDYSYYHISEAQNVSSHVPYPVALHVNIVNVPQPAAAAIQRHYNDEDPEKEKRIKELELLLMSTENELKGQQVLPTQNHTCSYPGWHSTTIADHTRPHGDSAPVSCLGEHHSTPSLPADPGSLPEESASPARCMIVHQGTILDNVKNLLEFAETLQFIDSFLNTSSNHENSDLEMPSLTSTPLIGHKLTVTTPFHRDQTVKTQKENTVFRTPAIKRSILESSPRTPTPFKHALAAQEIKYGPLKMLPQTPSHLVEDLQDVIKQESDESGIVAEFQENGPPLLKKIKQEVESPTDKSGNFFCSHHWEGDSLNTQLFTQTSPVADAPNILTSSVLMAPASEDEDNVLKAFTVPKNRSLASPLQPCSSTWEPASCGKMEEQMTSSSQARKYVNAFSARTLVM
In short: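 HepG2, transient MRTU transfection (cis-element promoters, endogenous TF activity), 24 h compound exposure. Readout: reporter mRNA via RT-PCR, 6-FAM labeling, HpaI digest, capillary electrophoresis. Gain/loss fit vs DMSO.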

[12] = target: Nuclear respiratory factor 1 (Homo sapiens) (UniProt Q16656); experiment: ATG_NRF1_CIS: Attagene CIS-FACTORIAL HepG2 Assay for human Nuclear Respiratory Factor 1 (NRF1) Orphan Gene (AID 2282987); details: HepG2 NRF1 cis-element reporter, Attagene multiplex; actives raise or lower the signal
Chain of Nuclear respiratory factor 1 (Homo sapiens) (Q16656 whole entry, looked up): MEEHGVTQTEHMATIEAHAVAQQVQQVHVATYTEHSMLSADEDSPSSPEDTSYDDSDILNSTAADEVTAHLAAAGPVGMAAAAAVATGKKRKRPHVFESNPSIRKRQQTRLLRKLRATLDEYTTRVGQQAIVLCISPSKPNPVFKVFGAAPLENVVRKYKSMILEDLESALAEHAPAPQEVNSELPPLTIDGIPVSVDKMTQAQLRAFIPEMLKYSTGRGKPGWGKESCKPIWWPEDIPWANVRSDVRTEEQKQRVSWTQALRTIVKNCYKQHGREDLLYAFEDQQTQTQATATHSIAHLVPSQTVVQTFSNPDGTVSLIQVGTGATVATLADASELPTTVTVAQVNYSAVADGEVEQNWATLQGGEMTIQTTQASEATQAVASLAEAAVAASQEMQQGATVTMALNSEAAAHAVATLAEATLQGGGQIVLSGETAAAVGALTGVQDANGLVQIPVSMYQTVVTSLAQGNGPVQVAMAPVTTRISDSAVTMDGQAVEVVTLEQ
In short: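 Endogenous NRF1-driven reporter transcription measured in transiently transfected human HepG2 liver cells. Readout: reporter mRNA by RT-PCR and capillary electrophoresis with fluorescence detection, 24 h post-dosing. Gain or loss of signal fitted relative to DMSO baseline.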

[13] = ATG_NFI_CIS: Attagene CIS-FACTORIAL HepG2 Assay for human Nuclear Factor I (NFI) (AID 2282989); details: HepG2 cis-regulatory reporter, NFI response element transcription; actives raise or lower the signal
In short: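 Cells: human liver HepG2, transiently transfected with promoter-regulated reporter transcription units. Exposure 24 h. Detection: fluorescent RT-PCR products separated by capillary electrophoresis, normalised to DMSO negative control.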

[14] = ATG_NF_kB_CIS: Attagene CIS-FACTORIAL HepG2 Assay for human Nuclear Factor Kappa B (NF-kB) (AID 2282991); details: HepG2 Attagene cis-factorial NF-kB reporter mRNA; actives raise or lower the signal
In short: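 Read-out: reporter transcript levels quantified by RT-PCR plus capillary electrophoresis of 6-FAM-labelled, HpaI-cut fragments. Transfected HepG2 cells, 24 h compound exposure, endogenous NF-kB-driven cis element; gain or loss scored versus DMSO.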

[15] = ATG_NRF2_ARE_CIS: Attagene CIS-FACTORIAL HepG2 Assay for human Nuclear Factor Erythroid 2 Related Factor 2 (NFR2) response to Antioxidant Response Elements (ARE) (AID 2282992); details: HepG2 Attagene ARE/NRF2 reporter, transcription factor activity; actives raise or lower the signal
In short: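 HepG2 cells transiently transfected with multiplexed cis-regulated reporter transcription units measure endogenous transcription factor activity. Reporter mRNA at 24 h is quantified by RT-PCR, fluorescent labelling and capillary electrophoresis, with bidirectional fitting relative to DMSO.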

[16] = ATG_Oct_MLP_CIS: Attagene CIS-FACTORIAL HepG2 Assay for human Octamer-Binding Transcription Factor (Oct) (AID 2282993); details: HepG2 Attagene cis-factorial Oct reporter, mRNA; actives raise or lower the signal
In short: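 HepG2, transient MRTU transfection, cis promoter elements; 24 h dosing; RT-PCR/CE fluorescence read-out of reporter mRNA; fit both directions vs DMSO.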

[17] = target: Cellular tumor antigen p53 (Homo sapiens) (UniProt P04637); experiment: ATG_p53_CIS: Attagene CIS-FACTORIAL HepG2 Assay for human p53 Transcription Factor (AID 2282994); details: HepG2 p53 cis-element reporter, Attagene mRNA; actives raise or lower the signal
Chain of Cellular tumor antigen p53 (Homo sapiens) (P04637 whole entry, looked up): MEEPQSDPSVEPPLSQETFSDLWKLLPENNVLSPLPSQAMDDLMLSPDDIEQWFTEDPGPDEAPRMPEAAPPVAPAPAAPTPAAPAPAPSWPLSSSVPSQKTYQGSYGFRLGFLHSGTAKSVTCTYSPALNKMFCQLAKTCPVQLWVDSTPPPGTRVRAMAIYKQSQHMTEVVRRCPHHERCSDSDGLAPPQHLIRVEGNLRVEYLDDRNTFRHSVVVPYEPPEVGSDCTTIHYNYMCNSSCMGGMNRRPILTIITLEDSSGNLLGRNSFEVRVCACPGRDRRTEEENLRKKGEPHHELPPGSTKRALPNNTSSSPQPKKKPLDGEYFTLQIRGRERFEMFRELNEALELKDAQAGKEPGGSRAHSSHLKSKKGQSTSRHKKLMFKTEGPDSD
In short: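 HepG2 cells transiently transfected with multiplexed cis-regulated reporter transcription units read endogenous TF activity. After 24 h compound exposure, reporter mRNA was quantified by RT-PCR, fluorescent labelling, HpaI digestion and capillary electrophoresis; bidirectional fits versus DMSO baseline.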

[18] = target: Peroxisome proliferator-activated receptor gamma (Homo sapiens) (UniProt P37231); experiment: ATG_PPARg_TRANS: Attagene TRANS-FACTORIAL HepG2 Assay for human Peroxisome Proliferator-activated Receptor-gamma (PPARg) (AID 2283007; active = hit-call score of the fitted dose curve at least 0.9, where 1 is the maximum)
Chain of Peroxisome proliferator-activated receptor gamma (Homo sapiens) (P37231 whole entry, looked up, the tested form may be a part): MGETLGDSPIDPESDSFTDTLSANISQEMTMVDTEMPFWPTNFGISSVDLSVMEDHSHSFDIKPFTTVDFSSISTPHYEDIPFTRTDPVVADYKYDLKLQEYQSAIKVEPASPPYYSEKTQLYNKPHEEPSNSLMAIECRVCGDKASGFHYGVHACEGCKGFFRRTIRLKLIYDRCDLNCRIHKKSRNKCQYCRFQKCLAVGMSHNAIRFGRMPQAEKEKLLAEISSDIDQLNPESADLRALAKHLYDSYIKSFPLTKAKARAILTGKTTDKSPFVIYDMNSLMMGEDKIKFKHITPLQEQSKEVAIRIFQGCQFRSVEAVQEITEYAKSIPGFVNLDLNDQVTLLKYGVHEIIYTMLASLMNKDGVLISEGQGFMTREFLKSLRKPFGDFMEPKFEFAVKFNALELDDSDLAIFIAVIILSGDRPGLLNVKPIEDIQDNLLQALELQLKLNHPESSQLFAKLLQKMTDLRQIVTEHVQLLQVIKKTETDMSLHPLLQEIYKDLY
In short: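 Read-out: reporter mRNA induction, detected by fluorescence after RT-PCR and capillary electrophoresis. Transiently transfected human HepG2 liver cells carrying a chimeric NR-Gal4 construct were dosed for 24 h; activity was fitted upward relative to DMSO.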

[19] = ATG_TA_CIS: Attagene CIS-FACTORIAL HepG2 Assay for human TA Basal Promoter (AID 2282964); details: HepG2 Attagene CIS-factorial TA basal promoter reporter; actives raise or lower the signal
In short: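 Fluorescence from labelled RT-PCR reporter fragments, separated by capillary electrophoresis, gives the signal. Cells: HepG2 transiently carrying multiple reporter units, 24 h chemical dosing. Gain or loss relative to DMSO.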

[20] = target: Paired box protein Pax-6 (Homo sapiens) (UniProt P26367); experiment: ATG_Pax6_CIS: Attagene CIS-FACTORIAL HepG2 Assay for human Paired Box 6 (PAX6) (AID 2282956); details: HepG2 CIS-FACTORIAL PAX6 reporter transcription, RNA readout; actives raise or lower the signal
Chain of Paired box protein Pax-6 (Homo sapiens) (P26367 whole entry, looked up): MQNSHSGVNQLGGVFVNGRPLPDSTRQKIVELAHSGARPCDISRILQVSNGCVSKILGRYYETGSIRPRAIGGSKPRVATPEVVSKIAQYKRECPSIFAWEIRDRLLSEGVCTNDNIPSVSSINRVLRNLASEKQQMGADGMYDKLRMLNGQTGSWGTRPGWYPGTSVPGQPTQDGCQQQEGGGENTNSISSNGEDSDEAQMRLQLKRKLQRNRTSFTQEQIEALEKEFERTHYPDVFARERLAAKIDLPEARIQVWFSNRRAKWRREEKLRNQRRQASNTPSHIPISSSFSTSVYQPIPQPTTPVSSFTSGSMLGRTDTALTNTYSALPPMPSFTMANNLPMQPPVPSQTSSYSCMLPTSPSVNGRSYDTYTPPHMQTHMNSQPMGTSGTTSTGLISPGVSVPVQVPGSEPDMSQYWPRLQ
In short: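 HepG2 cells transiently transfected with multiplexed cis-promoter reporter units (endogenous TF activity) were dosed for 24 h. Reporter mRNA was quantified by RT-PCR, 6-FAM labeling, HpaI digestion and capillary electrophoresis; bidirectional fitting versus DMSO baseline.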

Measured: AC50

N#Cc1cc(I)c(O)c(I)c1
active: [9] 30.8 µM | [15] 28.3 µM | [16] 39.3 µM | [18] 10.7 µM
not listed: [19] | [20]
inactive: all other assays above

Nc1ccc([N+](=O)[O-])cc1N
active: [15] 7.53 µM
not listed: [14] | [20]
inactive: all other assays above

COC(C)(C)CCC[C@H](C)C/C=C/C(C)=C/C(=O)OC(C)C
active: [20] 100 µM | [11] 165 µM | [15] 52.8 µM | [17] 157 µM | [18] 7.82 µM
not listed: [5] | [9]
inactive: all other assays above
